# Assay results as given in paper PMC7862700, “An all-to-all approach to the identification of sequence-specific readers for epigenetic DNA modifications on cytosine”.
# Tests used:
# Test in all cases: DAPPL (digital affinity profiling via proximity ligation, sequencing); 10 mM Tris-HCl pH 7.5, 50 mM NaCl, 1 mM DTT, 4% glycerol, room temperature, 30 min; GST-TFs on glutathione beads, 16-mer random dsDNA library, 0.1% formaldehyde crosslink after washing; high values mean tight binding
# Conditions in all cases: protein: recombinant; tags: N-terminal GST; dsDNA, one strand shown
# ERF = target: T1, ERF (Homo sapiens, UniProt P50548 1-548)
# T1 sequence: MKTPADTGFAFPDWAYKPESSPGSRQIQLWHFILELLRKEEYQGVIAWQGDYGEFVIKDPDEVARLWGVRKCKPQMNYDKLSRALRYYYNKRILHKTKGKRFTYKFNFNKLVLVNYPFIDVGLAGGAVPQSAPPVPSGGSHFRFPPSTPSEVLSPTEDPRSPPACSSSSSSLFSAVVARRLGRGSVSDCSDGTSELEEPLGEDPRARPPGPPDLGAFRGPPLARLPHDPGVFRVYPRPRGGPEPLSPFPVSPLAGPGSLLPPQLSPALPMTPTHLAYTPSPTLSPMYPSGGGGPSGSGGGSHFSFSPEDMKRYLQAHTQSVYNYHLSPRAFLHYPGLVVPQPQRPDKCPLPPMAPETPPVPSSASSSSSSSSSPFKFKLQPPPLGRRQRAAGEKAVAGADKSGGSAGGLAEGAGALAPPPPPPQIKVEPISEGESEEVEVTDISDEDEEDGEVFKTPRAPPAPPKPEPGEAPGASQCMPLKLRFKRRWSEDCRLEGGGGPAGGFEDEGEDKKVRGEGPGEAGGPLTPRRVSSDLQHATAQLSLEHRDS
# Procedure, shortened: (§1)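 After expression in yeast as GST fusions, human transcription factors were bound to glutathione beads, DNA-barcoded and mixed with a tag-only sample. The pools were incubated with 200 nmole of a 16-mer random double-stranded DNA library in Tris/NaCl/DTT/glycerol buffer (30 min, room temperature), washed and crosslinked with 0.1% formaldehyde. Proximity ligation with BsaI/T4 ligase ran for 1 h at 37 °C, before PCR amplification and sequencing on an Illumina NextSeq500. Binding signal is a hexamer's read frequency for a factor divided by its frequency for the tag-only sample.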
# ETV3L = target: T2, ETV3L (Homo sapiens, UniProt Q6ZN32 1-361)
# T2 sequence: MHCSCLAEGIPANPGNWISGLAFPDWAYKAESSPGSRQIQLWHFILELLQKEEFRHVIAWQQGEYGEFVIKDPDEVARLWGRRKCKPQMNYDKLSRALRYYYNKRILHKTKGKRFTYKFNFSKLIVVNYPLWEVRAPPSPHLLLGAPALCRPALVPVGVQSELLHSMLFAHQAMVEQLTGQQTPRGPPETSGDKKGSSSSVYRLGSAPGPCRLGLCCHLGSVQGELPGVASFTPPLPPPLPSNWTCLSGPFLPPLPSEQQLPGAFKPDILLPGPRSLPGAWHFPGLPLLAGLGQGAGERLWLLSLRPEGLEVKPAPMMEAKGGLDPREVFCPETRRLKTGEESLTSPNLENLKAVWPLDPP
# Procedure, shortened: as §1
# ETS2 = target: T3, ETS2 (Homo sapiens, UniProt P15036 1-469)
# T3 sequence: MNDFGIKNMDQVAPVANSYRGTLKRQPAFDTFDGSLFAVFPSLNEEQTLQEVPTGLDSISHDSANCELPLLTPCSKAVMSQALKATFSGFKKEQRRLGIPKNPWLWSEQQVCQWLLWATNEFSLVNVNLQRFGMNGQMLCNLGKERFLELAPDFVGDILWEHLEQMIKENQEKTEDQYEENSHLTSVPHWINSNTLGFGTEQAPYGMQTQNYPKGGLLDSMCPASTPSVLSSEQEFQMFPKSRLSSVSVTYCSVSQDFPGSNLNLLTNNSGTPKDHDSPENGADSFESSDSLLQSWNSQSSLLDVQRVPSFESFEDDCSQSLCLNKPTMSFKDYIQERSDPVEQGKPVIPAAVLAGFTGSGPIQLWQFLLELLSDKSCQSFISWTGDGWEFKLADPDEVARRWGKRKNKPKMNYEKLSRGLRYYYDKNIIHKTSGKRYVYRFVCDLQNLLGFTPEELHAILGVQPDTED
# Procedure, shortened: as §1
# SPDEF = target: T4, SPDEF (Homo sapiens, UniProt O95238 1-335)
# T4 sequence: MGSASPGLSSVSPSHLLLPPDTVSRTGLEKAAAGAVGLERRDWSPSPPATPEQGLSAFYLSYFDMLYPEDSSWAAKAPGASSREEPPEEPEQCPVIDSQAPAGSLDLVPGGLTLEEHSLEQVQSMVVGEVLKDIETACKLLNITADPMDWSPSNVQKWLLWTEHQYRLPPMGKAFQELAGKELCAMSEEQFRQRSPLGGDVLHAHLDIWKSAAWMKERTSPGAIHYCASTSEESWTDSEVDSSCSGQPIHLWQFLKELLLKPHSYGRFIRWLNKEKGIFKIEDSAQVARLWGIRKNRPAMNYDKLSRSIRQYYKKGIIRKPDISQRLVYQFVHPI
# Procedure, shortened: as §1
# ETV7 = target: T5, ETV7 (Homo sapiens, UniProt Q9Y603 1-341)
# T5 sequence: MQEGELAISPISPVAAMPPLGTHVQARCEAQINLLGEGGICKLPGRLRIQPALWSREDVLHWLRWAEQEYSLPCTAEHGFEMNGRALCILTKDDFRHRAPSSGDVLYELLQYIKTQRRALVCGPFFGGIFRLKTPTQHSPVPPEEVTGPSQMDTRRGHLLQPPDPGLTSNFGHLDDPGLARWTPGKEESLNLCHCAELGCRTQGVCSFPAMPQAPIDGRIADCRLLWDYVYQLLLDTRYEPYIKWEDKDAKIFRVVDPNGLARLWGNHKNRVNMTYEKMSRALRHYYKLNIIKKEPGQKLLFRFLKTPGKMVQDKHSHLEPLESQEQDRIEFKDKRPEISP
# Procedure, shortened: as §1
# ELF5 = target: T6, ELF5 (Homo sapiens, UniProt Q9UKW6-2 1-255)
# T6 sequence: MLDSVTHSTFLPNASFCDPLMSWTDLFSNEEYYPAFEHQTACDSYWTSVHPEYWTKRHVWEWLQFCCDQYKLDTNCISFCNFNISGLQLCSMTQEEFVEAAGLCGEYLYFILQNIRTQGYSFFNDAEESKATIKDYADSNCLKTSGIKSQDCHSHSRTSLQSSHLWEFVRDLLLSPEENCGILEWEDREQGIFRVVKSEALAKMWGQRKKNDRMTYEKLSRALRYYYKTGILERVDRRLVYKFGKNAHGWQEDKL
# Procedure, shortened: as §1
# ETV3 = target: T7, ETV3 (Homo sapiens, UniProt P41162-2 1-143)
# T7 sequence: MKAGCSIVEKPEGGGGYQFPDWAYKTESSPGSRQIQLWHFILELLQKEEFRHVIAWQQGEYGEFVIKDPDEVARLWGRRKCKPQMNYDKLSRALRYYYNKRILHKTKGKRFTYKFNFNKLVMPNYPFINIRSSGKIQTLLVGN
# Procedure, shortened: as §1
# ETV6 = ETV6 (Homo sapiens, UniProt P41212 1-452)
# ETV6, sequence (P41212 whole entry): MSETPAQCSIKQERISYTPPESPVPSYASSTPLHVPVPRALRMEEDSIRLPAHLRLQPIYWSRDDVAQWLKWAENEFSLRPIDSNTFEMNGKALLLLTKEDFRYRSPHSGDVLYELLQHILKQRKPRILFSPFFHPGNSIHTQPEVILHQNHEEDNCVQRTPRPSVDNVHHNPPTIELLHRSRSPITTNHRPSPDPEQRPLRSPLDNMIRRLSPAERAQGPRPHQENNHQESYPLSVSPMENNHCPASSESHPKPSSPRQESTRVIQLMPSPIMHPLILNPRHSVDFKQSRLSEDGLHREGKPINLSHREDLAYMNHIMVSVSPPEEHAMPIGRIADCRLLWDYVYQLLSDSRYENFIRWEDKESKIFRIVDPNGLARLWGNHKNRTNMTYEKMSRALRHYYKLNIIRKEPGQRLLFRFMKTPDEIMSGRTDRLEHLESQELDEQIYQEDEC
# Procedure, shortened: as §1
Sequence,binding signal (ERF),binding signal (ETV3L),binding signal (ETS2),binding signal (SPDEF),binding signal (ETV7),binding signal (ELF5),binding signal (ETV3),binding signal (ETV6)
ATCAAC,"1.15 fold enrichment (6-mer frequency, TF over GST control)","1.23 fold enrichment (6-mer frequency, TF over GST control)","1.18 fold enrichment (6-mer frequency, TF over GST control)","1.06 fold enrichment (6-mer frequency, TF over GST control)","1.02 fold enrichment (6-mer frequency, TF over GST control)","1.02 fold enrichment (6-mer frequency, TF over GST control)","1.12 fold enrichment (6-mer frequency, TF over GST control)","1.1 fold enrichment (6-mer frequency, TF over GST control)"
TCTCTT,"1.37 fold enrichment (6-mer frequency, TF over GST control)","1.49 fold enrichment (6-mer frequency, TF over GST control)","1.37 fold enrichment (6-mer frequency, TF over GST control)","1.32 fold enrichment (6-mer frequency, TF over GST control)","1.17 fold enrichment (6-mer frequency, TF over GST control)","1.39 fold enrichment (6-mer frequency, TF over GST control)","1.44 fold enrichment (6-mer frequency, TF over GST control)","1.36 fold enrichment (6-mer frequency, TF over GST control)"
TGAATA,"1.16 fold enrichment (6-mer frequency, TF over GST control)","1.11 fold enrichment (6-mer frequency, TF over GST control)","1.05 fold enrichment (6-mer frequency, TF over GST control)","1.09 fold enrichment (6-mer frequency, TF over GST control)","1.05 fold enrichment (6-mer frequency, TF over GST control)","1.07 fold enrichment (6-mer frequency, TF over GST control)","1.14 fold enrichment (6-mer frequency, TF over GST control)","1.08 fold enrichment (6-mer frequency, TF over GST control)"
ACGCTA,"1.2 fold enrichment (6-mer frequency, TF over GST control)","1.12 fold enrichment (6-mer frequency, TF over GST control)","1.01 fold enrichment (6-mer frequency, TF over GST control)","1.15 fold enrichment (6-mer frequency, TF over GST control)","1.17 fold enrichment (6-mer frequency, TF over GST control)","1.12 fold enrichment (6-mer frequency, TF over GST control)","1.21 fold enrichment (6-mer frequency, TF over GST control)","1.08 fold enrichment (6-mer frequency, TF over GST control)"
TACTGT,"1.2 fold enrichment (6-mer frequency, TF over GST control)","1.15 fold enrichment (6-mer frequency, TF over GST control)","1.16 fold enrichment (6-mer frequency, TF over GST control)","1.11 fold enrichment (6-mer frequency, TF over GST control)","1.04 fold enrichment (6-mer frequency, TF over GST control)","1.14 fold enrichment (6-mer frequency, TF over GST control)","1.13 fold enrichment (6-mer frequency, TF over GST control)","1.1 fold enrichment (6-mer frequency, TF over GST control)"
GTTCCT,"1.49 fold enrichment (6-mer frequency, TF over GST control)","1.71 fold enrichment (6-mer frequency, TF over GST control)","1.75 fold enrichment (6-mer frequency, TF over GST control)","1.74 fold enrichment (6-mer frequency, TF over GST control)","1.67 fold enrichment (6-mer frequency, TF over GST control)","2.54 fold enrichment (6-mer frequency, TF over GST control)","1.88 fold enrichment (6-mer frequency, TF over GST control)","1.82 fold enrichment (6-mer frequency, TF over GST control)"
TATGTT,"1.17 fold enrichment (6-mer frequency, TF over GST control)","1.2 fold enrichment (6-mer frequency, TF over GST control)","1.24 fold enrichment (6-mer frequency, TF over GST control)","1.18 fold enrichment (6-mer frequency, TF over GST control)","1.33 fold enrichment (6-mer frequency, TF over GST control)","1.24 fold enrichment (6-mer frequency, TF over GST control)","1.26 fold enrichment (6-mer frequency, TF over GST control)","1.08 fold enrichment (6-mer frequency, TF over GST control)"
